From PubChem BioAssay (NCATS)
Results filed as inconclusive are left out. Activity calls are given as the source filed them. Calls come from the whole dose curve; as a rule, active = well fitted inhibition curve with a large enough effect; inconclusive = small, poorly fitted or top-dose-only effect; inactive = flat fitted curve, though single readings scatter.

Assays:
PC26 = assay: qHTS profiling for inhibitors of Plasmodium falciparum proliferation (AID 504749);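 note: 0% = DMSO vehicle and full inhibition = artemisinin control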; settings: P. falciparum in erythrocytes, SYBR Green DNA, 72 h; series mostly up to 28.7 µM
In short: (§1)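 Infected RBCs, 0.3% parasitemia/2.5% Hct final; cpd 72 h, 37 C, 5% CO2; lysis buffer with saponin/triton/SYBR Green I, o/n RT dark; FI 485/535; norm. to artemisinin (0.29 uM) and DMSO.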

PC49 = assay: as above; settings: P. falciparum in erythrocytes, SYBR Green DNA, 72 h; series mostly up to 28.7 µM
In short: as §1

SC27B = assay: as above; settings: P. falciparum in erythrocytes, SYBR Green DNA, 72 h; series mostly up to 28.7 µM
In short: as §1

TAB109 = assay: as above; settings: P. falciparum in erythrocytes, SYBR Green DNA, 72 h; series mostly up to 28.7 µM
In short: as §1

TAB113 = assay: as above; settings: P. falciparum in erythrocytes, SYBR Green DNA, 72 h; series mostly up to 28.7 µM
In short: as §1

TAB165 = assay: as above; settings: P. falciparum in erythrocytes, SYBR Green DNA, 72 h; series mostly up to 28.7 µM
In short: as §1

W2 = assay: as above; settings: P. falciparum in erythrocytes, SYBR Green DNA, 72 h; series mostly up to 28.7 µM
In short: as §1

CRL-7250 = normal cell line; assay: Cytotoxic Profiling of Annotated Libraries Using Quantitative High-Throughput Screening (AID 1296008); settings: Five cell lines viability, CellTiter-Glo ATP luminescence, 48-72 h; active compounds read low; for max response: % is set by controls: 0 for no effect and ±100 for the full control effect
In short: (§2)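 Cytotoxicity was measured as CellTiter-Glo ATP luminescence, read after 10 min at room temperature. Compound treatment of the cells lasted 48 or 72 hr at 37 degrees Celsius in a qHTS format.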

HEK293 = assay: as above; settings: Five cell lines viability, CellTiter-Glo ATP luminescence, 48-72 h; active compounds read low
In short: as §2

HaCat [1] = assay: as above; settings: Five cell lines viability, CellTiter-Glo ATP luminescence, 48-72 h; active compounds read low
In short: as §2

KB-3-1 = assay: as above; settings: Five cell lines viability, CellTiter-Glo ATP luminescence, 48-72 h, active compounds read low
In short: as §2

NIH3T3 [2] = assay: as above; settings: Five cell lines viability, CellTiter-Glo ATP luminescence, 48-72 h; active compounds read low
In short: as §2

HACAT [3] = assay: qHTS assay to identify novel small-molecules to repurpose for Merkel cell carcinoma treatment (AID 1296009); settings: MCC and control cell lines, CellTiter-Glo viability, 72 h; at 44.8 µM (top of the series) unless noted
In short: (§3)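 72 hr, 37 degree celsius; NPC 8-pt / MIPE 11-pt dose response; compound pinned in DMSO; CellTiter-Glo, 10 min RT, luminescence; normalized to no-cell and DMSO controls.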

MCC-13 = assay: as above; settings: MCC and control cell lines, CellTiter-Glo viability, 72 h; series mostly up to 46 µM
In short: as §3

MCC-26 = assay: as above; settings: MCC and control cell lines, CellTiter-Glo viability, 72 h; series mostly up to 46 µM
In short: as §3

MKL-1 = assay: as above; settings: MCC and control cell lines, CellTiter-Glo viability, 72 h; series mostly up to 46 µM
In short: as §3

MKL-2 = assay: as above; settings: MCC and control cell lines, CellTiter-Glo viability, 72 h; series mostly up to 46 µM
In short: as §3

NIH3T3 [4] = assay: as above; settings: MCC and control cell lines, CellTiter-Glo viability, 72 h; at 44.8 µM (top of the series) unless noted
In short: as §3

UISO = assay: as above; settings: MCC and control cell lines, CellTiter-Glo viability, 72 h; series mostly up to 46 µM
In short: as §3

HEK293T = assay: as above; settings: MCC and control cell lines, CellTiter-Glo viability, 72 h; at 44.8 µM (top of the series) unless noted
In short: as §3
Note: nearly all actives have a fitted effect of over 60% in size.

O=C(NCCCN1CCOCC1)c1ccc(Cl)cc1
inactive: Potency (PC26) | Potency (PC49) | Potency (SC27B) | Potency (TAB109) | Potency (TAB113) | Potency (TAB165) | Potency (W2) | max response (CRL-7250) -10.4% | max response (HEK293) 1.26% | outcome (HaCat [1]) | max response (KB-3-1) 1.85% | outcome (NIH3T3 [2]) | outcome (HACAT [3]) | outcome (MCC-13) | outcome (MCC-26) | outcome (MKL-1) | outcome (MKL-2) | outcome (NIH3T3 [4]) | outcome (UISO)

CC[C@]12CCCN3CCc4c(n(c5ccccc45)[C@@](O)(C(=O)OC)C1)[C@@H]32
inactive: outcome (CRL-7250) | max response (HEK293) 0.673% | outcome (HaCat [1]) | max response (KB-3-1) 3.99% | outcome (NIH3T3 [2]) | outcome (HACAT [3]) | outcome (MCC-13) | outcome (MCC-26) | outcome (MKL-1) | outcome (MKL-2) | outcome (NIH3T3 [4]) | outcome (UISO)

COc1ccccc1OCC(O)CO (configuration not stated)
inactive: outcome (CRL-7250) | max response (HEK293) -2.29% | outcome (HaCat [1]) | max response (KB-3-1) 4.34% | outcome (NIH3T3 [2]) | outcome (HACAT [3]) | outcome (MCC-13) | outcome (MCC-26) | outcome (MKL-1) | outcome (MKL-2) | outcome (NIH3T3 [4]) | outcome (UISO)

Cc1onc(-c2ccccc2)c1-c1ccc(S(N)(=O)=O)cc1
inactive: Potency (PC26) | Potency (PC49) | Potency (SC27B) | Potency (TAB109) | Potency (TAB113) | Potency (TAB165) | Potency (W2) | outcome (CRL-7250) | max response (HEK293) -13.2% | outcome (HaCat [1]) | max response (KB-3-1) 6.03% | outcome (NIH3T3 [2]) | outcome (HACAT [3]) | outcome (MCC-13) | outcome (MCC-26) | outcome (MKL-1) | outcome (MKL-2) | outcome (NIH3T3 [4]) | outcome (UISO)

O=S1(=O)OC(c2ccc(O)cc2)(c2ccc(O)cc2)c2ccccc21
inactive: Potency (PC26) | Potency (PC49) | Potency (SC27B) | Potency (TAB109) | Potency (TAB113) | Potency (TAB165) | Potency (W2) | outcome (CRL-7250) | max response (HEK293) -9.72% | outcome (HaCat [1]) | max response (KB-3-1) 15.7% | outcome (NIH3T3 [2]) | outcome (HACAT [3]) | outcome (MCC-13) | outcome (MCC-26) | outcome (MKL-1) | outcome (MKL-2) | outcome (NIH3T3 [4]) | outcome (UISO)

CC(C)=CCC[C@@](C)(O)[C@H]1CC=C(C)CC1
inactive: max response (CRL-7250) 1.58% | outcome (HEK293) | outcome (HaCat [1]) | max response (KB-3-1) 4.77% | max response (NIH3T3 [2]) -5.4% | outcome (HACAT [3]) | outcome (HEK293T) | outcome (MCC-13) | outcome (MCC-26) | outcome (MKL-1) | outcome (MKL-2) | outcome (UISO)

CCN(CC)C(=O)c1cccc(C)c1
inactive: Potency (PC26) | Potency (PC49) | Potency (SC27B) | Potency (TAB109) | Potency (TAB113) | Potency (TAB165) | Potency (W2) | outcome (CRL-7250) | max response (HEK293) 0.224% | outcome (HaCat [1]) | max response (KB-3-1) 13.2% | outcome (NIH3T3 [2]) | outcome (HACAT [3]) | outcome (MCC-13) | outcome (MCC-26) | outcome (MKL-1) | outcome (MKL-2) | outcome (NIH3T3 [4]) | outcome (UISO)
